In all, about 5,500 compounds went through this assay and about 2,000 (36%) were called active. Another 18% or so got no clear call; they are omitted. Rule as the data show it: active = normalized growth mostly below about 0.91 (no sharp cut-off); inconclusive = no clear call, values can overlap the other calls; inactive = mostly above about 0.92. This is one part of the list.
Assay: chemical genetic growth profiling, strain panel (AID 1159580);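 also: tested at 20 µM; growth read once vehicle control cultures reached saturation at 30 °C; 1 = growth at the plate median or of vehicle wells; lower values mean less growth of the strain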
Settings: growth OD
[1] = S. cerevisiae deletion strains, locus YDL101C, strain DUN1, hits give low values
[2] = S. cerevisiae deletion strains, locus YHR030C, strain SLT2, hits give low values

Measured: normalized growth

CC(C)(C)C(=O)c1sc2sc(C(=O)C(C)(C)C)c(N)c2c1N
inactive: S. cerevisiae deletion strains, locus YAR019C, strain CDC15, hits give low values 0.993 | S. cerevisiae deletion strains, locus YBL105C, strain PKC1, hits give low values 0.992 | S. cerevisiae deletion strains, locus YBR135W, strain CKS1, hits give low values 0.984 | S. cerevisiae deletion strains, locus YBR136W, strain MEC1, hits give low values 0.984 | S. cerevisiae deletion strains, locus YBR160W, strain CDC28, hits give low values 0.994 | S. cerevisiae deletion strains, locus YDL017W, strain CDC7, hits give low values 0.993 | S. cerevisiae deletion strains, locus YDL028C, strain MPS1, hits give low values 0.992 | [1] 0.981 | S. cerevisiae deletion strains, locus YDL108W, strain KIN28, hits give low values 0.989 | S. cerevisiae deletion strains, locus YDL132W, strain cdc53, hits give low values 0.975 | S. cerevisiae deletion strains, locus YDL214C, strain PRR2, hits give low values 0.835 | S. cerevisiae deletion strains, locus YDR052C, strain DBF4, hits give low values 0.999 | S. cerevisiae deletion strains, locus YDR054C, strain cdc34, hits give low values 0.983 | S. cerevisiae deletion strains, locus YDR226W, strain ADK1, hits give low values 0.976 | S. cerevisiae deletion strains, locus YDR477W, strain SNF1, hits give low values 0.875 | S. cerevisiae deletion strains, locus YER123W, strain YCK3, hits give low values 0.752 | S. cerevisiae deletion strains, locus YER133W, strain GLC7, hits give low values 0.862 | S. cerevisiae deletion strains, locus YFL009W, strain cdc4, hits give low values 0.988 | S. cerevisiae deletion strains, locus YFL029C, strain CAK1, hits give low values 0.991 | S. cerevisiae deletion strains, locus YFR003C, strain YPI1, hits give low values 0.997 | S. cerevisiae deletion strains, locus YFR028C, strain CDC14, hits give low values 0.982 | S. cerevisiae deletion strains, locus YGR040W, strain KSS1, hits give low values 0.879 | S. cerevisiae deletion strains, locus YGR052W, strain FMP48, hits give low values 0.689 | S. cerevisiae deletion strains, locus YGR092W, strain DBF2, hits give low values 0.894 | S. cerevisiae deletion strains, locus YHR082C, strain KSP1, hits give low values 0.62 | S. cerevisiae deletion strains, locus YHR205W, strain SCH9, hits give low values 0.872 | S. cerevisiae deletion strains, locus YIL147C, strain SLN1, hits give low values 0.995 | S. cerevisiae deletion strains, locus YJL095W, strain BCK1, hits give low values 0.52 | S. cerevisiae deletion strains, locus YJL128C, strain PBS2, hits give low values 0.931 | S. cerevisiae deletion strains, locus YJL157C, strain FAR1, hits give low values 0.785 | S. cerevisiae deletion strains, locus YJR016C, strain ILV3, hits give low values 0.99 | S. cerevisiae deletion strains, locus YJR066W, strain TOR1 (second series), hits give low values 0.823 | S. cerevisiae deletion strains, locus YJR066W, strain TOR1, hits give low values 0.589 | S. cerevisiae deletion strains, locus YKL048C, strain ELM1, hits give low values 0.983 | S. cerevisiae deletion strains, locus YKL067W, strain YNK1, hits give low values 0.902 | S. cerevisiae deletion strains, locus YKL101W, strain HSL1, hits give low values 0.962 | S. cerevisiae deletion strains, locus YKL193C, strain SDS22, hits give low values 0.987 | S. cerevisiae deletion strains, locus YKL203C, strain TOR2, hits give low values 0.936 | S. cerevisiae deletion strains, locus YLR133W, strain CKI1, hits give low values 0.888 | S. cerevisiae deletion strains, locus YLR403W, strain SFP1, hits give low values 0.851 | S. cerevisiae deletion strains, locus YML070W, strain DAK1, hits give low values 0.704 | S. cerevisiae deletion strains, locus YMR001C, strain CDC5, hits give low values 0.993 | S. cerevisiae deletion strains, locus YMR205C, strain PFK2 (second series), hits give low values 0.965 | S. cerevisiae deletion strains, locus YMR277W, strain FCP1, hits give low values 0.989 | S. cerevisiae deletion strains, locus YNL006W, strain LST8, hits give low values 0.999 | S. cerevisiae deletion strains, locus YNL020C, strain ARK1, hits give low values 0.892 | S. cerevisiae deletion strains, locus YNL161W, strain CBK1, hits give low values 0.994 | S. cerevisiae deletion strains, locus YNL183C, strain NPR1, hits give low values 0.855 | S. cerevisiae deletion strains, locus YNL207W, strain RIO2, hits give low values 0.989 | S. cerevisiae deletion strains, locus YNL222W, strain SSU72, hits give low values 0.993 | S. cerevisiae deletion strains, locus YNL307C, strain MCK1 (second series), hits give low values 0.97 | S. cerevisiae deletion strains, locus YOL078W, strain AVO1, hits give low values 0.987 | S. cerevisiae deletion strains, locus YOR061W, strain CKA2, hits give low values 0.915 | S. cerevisiae deletion strains, locus YOR119C, strain RIO1, hits give low values 1.01 | S. cerevisiae deletion strains, locus YOR231W, strain MKK1, hits give low values 0.682 | S. cerevisiae deletion strains, locus YOR329C, strain SCD5, hits give low values 0.991 | S. cerevisiae deletion strains, locus YPL031C, strain PHO85, hits give low values 0.804 | S. cerevisiae deletion strains, locus YPL153C, strain RAD53, hits give low values 0.692 | S. cerevisiae deletion strains, locus YPL209C, strain IPL1, hits give low values 0.993 | S. cerevisiae deletion strains, locus YPR025C, strain CCL1, hits give low values 0.991 | S. cerevisiae deletion strains, locus YPR106W, strain ISR1, hits give low values 0.995 | S. cerevisiae deletion strains, locus YPR111W, strain DBF20, hits give low values 0.99 | S. cerevisiae deletion strains, strain NNK1, hits give low values 0.996 | S. cerevisiae deletion strains, strain TSCII, hits give low values 0.994
active: S. cerevisiae deletion strains, locus YFR019W, strain FAB1, hits give low values 0.47 | [2] 0.152 | S. cerevisiae deletion strains, locus YHR079C, strain IRE1, hits give low values 0.274 | S. cerevisiae deletion strains, locus YLR113W, strain HOG1, hits give low values 0.663 | S. cerevisiae deletion strains, locus YOL136C, strain PFK27, hits give low values 0.6 | S. cerevisiae deletion strains, locus YPL204W, strain HRR25, hits give low values 0.646 | S. cerevisiae deletion strains, locus YPL256C, strain CLN2, hits give low values 0.326

CC(C)(C)c1ccc(-c2cc(N)c(C(N)=O)s2)cc1
inactive: S. cerevisiae deletion strains, locus YAL013W, strain DEP1, hits give low values 0.978 | S. cerevisiae deletion strains, locus YBR229C, strain ROT2, hits give low values 0.997 | S. cerevisiae deletion strains, locus YCL061C, strain MRC1, hits give low values 1.01 | [1] 1.01 | S. cerevisiae deletion strains, locus YDR150W, strain NUM1, hits give low values 0.974 | S. cerevisiae deletion strains, locus YEL061C, strain CIN8, hits give low values 0.967 | S. cerevisiae deletion strains, locus YGR078C, strain PAC10, hits give low values 1.01 | [2] 0.761 | S. cerevisiae deletion strains, locus YHR087W, strain rtc3, hits give low values 1.02 | S. cerevisiae deletion strains, locus YJR043C, strain POL32, hits give low values 0.979 | S. cerevisiae deletion strains, locus YJR075W, strain HOC1, hits give low values 1 | S. cerevisiae deletion strains, locus YKL190W, strain CNB1, hits give low values 1 | S. cerevisiae deletion strains, locus YLR039C, strain RIC1, hits give low values 0.93 | S. cerevisiae deletion strains, locus YLR058C, strain SHM2 (second series), hits give low values 1.01 | S. cerevisiae deletion strains, locus YLR085C, strain ARP6, hits give low values 0.987 | S. cerevisiae deletion strains, locus YLR262C, strain YPT6, hits give low values 0.827 | S. cerevisiae deletion strains, locus YML094W, strain GIM5, hits give low values 1.01 | S. cerevisiae deletion strains, locus YMR219W, strain ESC1, hits give low values 0.996 | S. cerevisiae deletion strains, locus YMR263W, strain SAP30, hits give low values 0.967 | S. cerevisiae deletion strains, locus YMR307W, strain GAS1, hits give low values 0.881 | S. cerevisiae deletion strains, locus YNL153C, strain GIM3, hits give low values 1 | S. cerevisiae deletion strains, locus YNL298W, strain CLA4 (second series), hits give low values 0.966 | S. cerevisiae deletion strains, locus YNL322C, strain KRE1, hits give low values 0.985 | S. cerevisiae deletion strains, locus YNR030W, strain Alg12, hits give low values 0.942 | S. cerevisiae deletion strains, locus YOL006C, strain TOP1, hits give low values 0.946 | S. cerevisiae deletion strains, locus YPL055C, strain LGE1, hits give low values 0.916 | S. cerevisiae deletion strains, locus YPL241C, strain CIN2, hits give low values 0.983 | S. cerevisiae deletion strains, locus YPR135W, strain CTF4, hits give low values 0.783 | S. cerevisiae strains, strain wild type, hits give low values 0.989

— PubChem BioAssay AID1159580 (chemical genetic matrix, 2015)
